# Data from PubChem BioAssay.
# The source made the active and inactive calls. Unless noted, how the calls were made is not given here.
# Experiments:
# [1] = test system: Wnt5a (protein binding on small-molecule microarray); experiment: Wnt5a binders on small-molecule microarray, primary screen, biophysical, 635/667 nm fluorescence (AID 1142); conditions: 635 nm fluorescence, higher = more signal;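 further: fluorescence read at 667 nm with signal to noise per printed feature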
# [2] = cell viability in Huh7 cells, primary screen, cytotoxicity control for HCV replication inhibitor project, CellTiter-Glo luminescence, basal, 48 h (AID 1143); conditions: Huh7 HCV replicon, higher = more signal, called active from +8 up or from −8 down;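 further: Huh7 hepatoma cells carrying a hepatitis C replication reporter with no stimulus; test concentration not given here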
# [3] = P. aeruginosa biofilm formation inhibitors, primary screen, PAO1 strain, BacTiter-Glo luminescence, LB-PBS (AID 1144); conditions: 12 h, higher = more signal
# [4] = CREB reporter modulators without forskolin, primary screen, cell-based, PC12, CRE-LacZ reporter, unstimulated (AID 1145); conditions: no forskolin, luminescence, 4.5 h, higher = more signal, called active from +8 up or from −8 down
# [5] = CREB reporter modulators under forskolin, primary screen, cell-based, PC12, CRE-LacZ reporter, forskolin-stimulated (AID 1146); conditions: luminescence, 4.5 h, higher = more signal, called active from +8 up or from −8 down;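 further: PC12 cells with 6xCRE LacZ reporter stimulated by forskolin 10 µM; beta-galactosidase reporter signal reflecting CREB driven transcription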
# [6] = target: Streptavidin (Streptomyces avidinii) (UniProt P22629); experiment: streptavidin binders on small-molecule microarray, primary screen, artefact control for SMM compound annotation, biophysical, 635/667 nm fluorescence (AID 1147); conditions: streptavidin binding, higher = more signal;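 further: signal reflects streptavidin binding to arrayed compounds as a control protein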
# [7] = small-molecule binders of probe aInhba, primary screen, biochemical, small-molecule microarray, 635/667 nm fluorescence (AID 1148); conditions: higher = more signal;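 further: score merges 667nm spot fluorescence with signal-to-noise for antibody binding to printed compounds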
# Torsin-1A (Homo sapiens) [8] = target: Torsin-1A (Homo sapiens) (UniProt O14656); experiment: torsin A binders from cell lysate, primary screen, small-molecule microarray, wild-type, 635/667 nm (AID 1149); conditions: COS7 hTOR1A-WT lysate, 635 nm fluorescence, higher = more signal
# Torsin-1A (Homo sapiens) [9] = target: Torsin-1A (Homo sapiens) (UniProt O14656); experiment: small-molecule binders of mutant TOR1A in lysate, primary screen, cell lysate, small-molecule microarray, COS7 lysate, 635/667 nm fluorescence (AID 1150); conditions: COS7 hTOR1A mutant lysate, 635 nm fluorescence, higher = more signal;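 further: score pools 667 nm emission and signal to noise measuring lysate protein binding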
# [10] = test system: Sonic hedgehog protein (Shh); experiment: small-molecule binders of Shh protein, primary screen, biochemical, small-molecule microarray, 635/667 nm fluorescence (AID 1151); conditions: small-molecule microarray binding, 635 nm fluorescence; higher = more signal;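 further: Shh protein binding to compounds spotted on small-molecule microarray slides; score combines spot fluorescence intensity with signal-to-noise across triplicate slides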
# Sequence of Torsin-1A (Homo sapiens) (O14656 whole entry, looked up): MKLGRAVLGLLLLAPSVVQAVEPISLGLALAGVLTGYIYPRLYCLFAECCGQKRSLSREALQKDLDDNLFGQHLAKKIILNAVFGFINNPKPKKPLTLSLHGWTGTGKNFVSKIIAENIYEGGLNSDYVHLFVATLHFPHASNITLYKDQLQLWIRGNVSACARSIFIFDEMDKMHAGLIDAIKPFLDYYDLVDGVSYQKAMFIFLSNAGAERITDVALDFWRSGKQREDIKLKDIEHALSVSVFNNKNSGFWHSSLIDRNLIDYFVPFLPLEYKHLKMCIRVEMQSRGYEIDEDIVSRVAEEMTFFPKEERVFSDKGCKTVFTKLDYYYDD
# Sequence of Streptavidin (Streptomyces avidinii) (P22629 whole entry, looked up): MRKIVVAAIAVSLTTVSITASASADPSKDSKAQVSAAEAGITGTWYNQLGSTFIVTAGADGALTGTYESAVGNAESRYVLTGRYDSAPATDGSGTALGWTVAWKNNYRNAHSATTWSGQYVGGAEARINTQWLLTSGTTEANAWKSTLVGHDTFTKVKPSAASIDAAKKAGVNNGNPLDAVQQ
SMILES,composite z-score [1],z-score [2],z-score [3],z-score [4],z-score [5],composite z-score [6],composite z-score [7],composite z-score (Torsin-1A (Homo sapiens) [8]),composite z-score (Torsin-1A (Homo sapiens) [9]),composite z-score [10]
COC(=O)[C@@]1(Cc2ccc(F)cc2)[C@H]2c3cc(C(=O)N4CCCC4)n(CCF)c3C[C@H]2CN1C(=O)c1ccccc1,1.5,-2.28 (inactive),-0.603 (inactive),0.952 (inactive),1.33 (inactive),1.99,1.66,0.103,1.07,-0.462
CC(C)CNC(=O)[C@@H]1c2ccccc2C(=O)N(Cc2cc(F)cc(C(F)(F)F)c2)[C@H]1c1ccc(CO)cc1,0.342,-0.959 (inactive),0.96 (inactive),0.001 (inactive),-0.372 (inactive),0.111,0.117,0.71,0.192,0.465
C=CCC(OC(C)=O)[C@@H]1[C@@H](N(Cc2cc3ccccc3o2)C(=O)c2ccc(C)cc2)c2cc(OCCCO)ccc2N1C(=O)Cc1ccc2ccccc2c1 (stereo not given in full),-0.109,0.218 (inactive),-0.956 (inactive),2.37 (inactive),-0.072 (inactive),-0.172,-0.0523,-0.0509,-0.0619,0.0781
CC(C)(C)OC(=O)CC[C@]1(C(=O)NCCN2CCOCC2)N=C(c2ccc(OCCCO)cc2)O[C@H]1c1ccccc1N=[N+]=[N-],0.191,-0.616 (inactive),0.145 (inactive),0.872 (inactive),-0.55 (inactive),0.615,0.367,0.0272,1.28,-0.299
CC[C@H]1C2=C3C(CC[C@H]4C(OCc5ccc(F)cc5C(F)(F)F)OC[C@](C)([C@@H]34)N(C(=O)OC(C)(C)C)C2)C2COC(=O)OCC21 (stereo not given in full),0.0641,-2.57 (inactive),0.265 (inactive),0.576 (inactive),0.204 (inactive),1.44,0.0003,0.246,0.666,0.0392
O=C1C[C@@](C(=O)NCC(F)(F)F)(c2ccc([N+](=O)[O-])cc2)[C@@H](c2ccc(CO)cc2)N1C1CCCCC1,0.247,-1.97 (inactive),0.0325 (inactive),0.854 (inactive),-0.369 (inactive),0.579,0.101,1.36,1.57,1.22
O=C1O[C@@H](c2ccccc2)[C@@H](c2ccccc2)N2[C@@H](c3ccccc3OCCO)[C@]3(C(=O)Nc4ccc(C#CCCO)cc43)[C@@H](C(=O)N3CCN(c4ncccn4)CC3)[C@H]12,0.174,-2.33 (inactive),0.608 (inactive),0.478 (inactive),2.99 (inactive),0.139,-0.0448,-0.566,0.224,-0.105
